Assay outcomes: PubChem, National Center for Advancing Translational Sciences (NCATS)
This is a sample that favours compounds with a hit; in the whole collection about 21% have one here.
Pf growth 48h: inhibits P. falciparum growth in the first generation, 48 h; P. falciparum luciferase growth in erythrocytes, 48 h; Potency, µM (series often up to 28.7 µM), inactives show at the top dose activity change, negative = inhibition, most hits filed as inhibitors; 310,000 compounds, 5.9% hits; AID 504832; further: potency means the concentration at half of the fitted maximal effect; on the % scale 0 is the no-effect control and ±100 the full control effect
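Luciferase-expressing P. falciparum in infected erythrocytes (2% hematocrit, 0.1% parasitemia final) in RPMI 1640/0.5% Albumax were exposed to compound for 48 hours at 37 C, 5% CO2; growth read as luminescence.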
CHX counter: counter-screen hit for Shiga toxin inhibitors, cycloheximide; 300,000 compounds, 12% hits; cell reporter, cycloheximide protein synthesis inhibition counterscreen; max response, %; in the data active means max response mostly above about 13%, no sharp cut-off; inactive means mostly below about 14%; further: read at 38.3 µM for the half of the compounds with a filed dose; 0% is about no effect
Shiga inhibitor: Shiga toxin inhibition; inhibition, % at 38.7 µM; 290,000 compounds, 9.2% hits; Vero cells, Shiga toxin protein synthesis inhibition reporter; AID 2315; in the data active means inhibition mostly above about 28%, no sharp cut-off; inactive means mostly below about 43%; further: 0% is about no effect
Pf growth 96h: P. falciparum growth inhibition at 96 hours; 320,000 compounds, 6.9% hits; Potency, µM (top dose mostly 28.7 µM), for the others: at the highest dose activity change, negative = inhibition, usual class: inhibitors; P. falciparum luciferase reporter growth, 96 h; further: potency means the concentration at half of the fitted maximal effect; on the % scale 0 is the no-effect control and ±100 the full control effect
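96 h incubation, 37 C, 5% CO2, of luciferase-reporter P. falciparum-infected RBCs (2% hematocrit, 0.05% parasitemia final) with test compounds; endpoint luminescence.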
An asterisk follows results filed as active; ? = inconclusive; nt = no result shown; [ ] = another dose, or the depositor's remark. Unless noted, the call rests on the fitted dose curve; in most records, active means well fitted inhibition curve with a large enough effect; inconclusive means small, poorly fitted or top-dose-only effect, or another doubt; inactive means no such curve, though single readings can be large or run the other way.

SMILES	Pf growth 48h	CHX counter	Shiga inhibitor	Pf growth 96h
c1ccc(C(c2ccccc2)c2noc(CN3CCC(c4ccncc4)CC3)n2)cc1	10µM*	0	-18	?
Cc1ccccc1-c1cc(C(=O)N/N=C/c2cccnc2)c2ccccc2n1	10µM*	3	-13	-15%
COc1cccc(CN2C(=O)C3CCCN3c3ccc(S(=O)(=O)N4CCOCC4)cc32)c1 (configuration not stated)	1µM*	-3	-14	1.2µM*
O=C(Nc1cc2c(cc1C(=O)O)OCCCO2)c1ccc(F)cc1F	69%	17*	45	83%
COc1ccc(OC)c(NC(=O)CC2SC(=Nc3ccc(F)cc3)N(CCC3=CCCCC3)C2=O)c1 (configuration not stated)	?	13*	-1	4.1µM*
CC(=O)Nc1cccc(C(=O)/C=C/c2ccc[nH]2)c1	39%	26*	54*	22%
O=[N+]([O-])c1ccc(Nc2nc(N/N=C/c3cccc(F)c3)nc(N3CCCC3)n2)cc1	2.9µM*	2	15	?
Cc1c(C(=O)N2CCOCC2)sc(NC(=O)C(C)C)c1C#N	16%	-2	-3	-2%
CCc1ccc(NC(=O)c2sc3nc4n(c(=O)c3c2C)CCC4)cc1	-1%	29*	36*	?
Cc1cc(C)cc(NC(=S)Nc2cccc3cnccc23)c1	2.1µM*	6	-17	?
O=C(NCc1cccc(C(F)(F)F)c1)C1CCC(=O)N(C2CCCCCC2)C1 (configuration not stated)	6%	-3	2	-16%
O=C(COC(=O)/C=C/c1ccc(C(F)(F)F)cc1)NCC1CCCO1 (configuration not stated)	?	nt	nt	22%
COc1ccc(-n2nc(C(=O)NCC(=O)NCCCN3CC(C)CC(C)C3)c3ccccc3c2=O)cc1OC (configuration not stated)	-4%	-3	-13	-1%
CCOC(=O)c1c[nH]c2nc(C)ccc2c1=O	-28%	15	38	31%
C#CCNC(=O)C1=C[C@@H](c2ccc(C(F)(F)F)cc2)C[C@@H](OCCCCO)O1	?	2	4	?
COc1ccccc1CCNC(=O)C(=O)NCC1OCCN1S(=O)(=O)c1ccccc1 (configuration not stated)	-23%	1	-5	-11%
Cc1cc(N2CCN(C)CC2)nc2ccc(NC(=O)CCC(=O)N3CCN(c4ccc([N+](=O)[O-])cc4)CC3)cc12	5.2µM*	-2	9	-21%
O=S(=O)(Nc1ccc(Br)cn1)c1ccc(Cl)s1	8%	-3	14	34%
O=C(c1cc(Cl)ccc1O)N1CCN(S(=O)(=O)c2cccs2)CC1	?	nt	nt	1%
CCOCCc1c(O)nc(SCC(=O)N2CCOCC2)[nH]c1=O	28%	9	-1	3%
Cc1csc(NC(=O)c2oc3ccccc3c2C)n1	56%	nt	nt	14%
O=C(Nc1cccc(F)c1)Nc1ccc2c(c1)CCC2	-8%	25*	80*	1.7µM*
C/C(N)=C(/C#N)C(=O)CSc1nc(-c2ccccc2)c(-c2ccccc2)o1	7%	17	-7	-22%
CC(C)Oc1cccc(-c2cc(C(=O)N3CCN(c4ncccn4)CC3)c3ccccc3n2)c1	nt	43*	68*	9.3µM*
O=C(CN(c1ccccc1F)S(=O)(=O)c1ccccc1)N1CCCCCC1	?	3	-7	12%
SMILES	Pf growth 48h	CHX counter	Shiga inhibitor	Pf growth 96h
CC1CCc2c(sc(NC(=O)CSc3ncn[nH]3)c2C#N)C1 (configuration not stated)	-22%	-3	-19	-13%
Cn1c(N)c(C(=O)Nc2ccc(-c3ccccc3)cc2)sc1=S	-30%	1	10	-9%
CC(=O)c1c(C)[nH]c(C(=O)NC2CCCCC2)c1C	0%	16*	16	-4%
O=C(COc1ccc([N+](=O)[O-])cc1)Nc1ccc(CN2CCOCC2)cc1	-5%	-5	4	46%
CCOC(=O)c1cnc(-n2nc(C)cc2C)nc1Nc1ccc(O)cc1	?	4	-4	2.6µM*
CCCc1ccc(C2C3=C(CC(C)(C)CC3=O)NC3=C2C(=O)c2ccccc23)cc1 (configuration not stated)	9.3µM*	-2	-9	3.3µM*
CC(C)CN(C)C(=O)CCc1nnc(Cc2ccc(-c3ccccc3)cc2)o1	?	22*	38	?
O=C(Nc1cc(Oc2ccc(Cl)cc2)cc([N+](=O)[O-])c1)c1ccco1	?	47*	74*	95%
CN(c1ccc([N+](=O)[O-])cc1C(=O)Nc1ccccc1)C1CCCCC1	-19%	-1	4	?
CN1CCN(c2nc3c(c(=O)[nH]c(=O)n3C)n2CCSc2nnnn2-c2ccccc2)CC1	-1%	1	16	5%
CCN(Cc1cc(OC)c(OC)c(OC)c1)C(=S)Nc1cccc(SC)c1	?	-2	10	10µM*
O=C1OCC(CO)(CO)N=C1NNc1ccccc1Cl	nt	7	34	?
C[C@H](NC(=O)c1nc[nH]c1C(=O)NCCCCCNC(=O)OC(C)(C)C)C(=O)OC(C)(C)C	?	31*	57*	?
COc1ccc(/C=N/N(C)C2=NS(=O)(=O)c3ccccc32)cc1	nt	-6	-4	12µM*
CN(CCOCCOc1ccc2ccccc2c1)Cc1ccccc1	nt	8	9	15µM*
Cc1c(C2Nc3ccccc3NC3=C2C(=O)CC(C)(C)C3)cnn1C (configuration not stated)	?	8	12	5.9µM*
N#CC1(NC(=O)COC(=O)c2nccnc2N)CCCCC1	-17%	nt	nt	30%
O=C(Nc1nc2c(s1)CCCC2)c1ccc(Br)o1	107%	23*	73*	46%
CNC(=S)N(Cc1ccco1)Cc1cc2cc(OC)c(OC)cc2[nH]c1=O	?	1	-6	-56%
Cc1ccc(-c2noc(CCCC(=O)NC3CCCC3)n2)cc1	-28%	-3	49	29%
OCCN1CCN(c2cc(-c3ccccc3)c3ccccc3n2)CC1	?	-6	-15	13µM*
Cc1cc(Nc2ccccc2)nn1C(=O)c1ccc(Cl)cc1	31%	49*	156*	nt
Nc1c(C(=O)Nc2ccccc2)sc2ncc([N+](=O)[O-])cc12	16%	12	7	32%
O=C(Cc1ccsc1)NNC(=O)c1ccccc1Cl	-15%	nt	nt	28%
Cc1cc(C)n2nc(SCC(=O)NC3CCCCC3C)nc2n1 (configuration not stated)	?	10	-14	?
SMILES	Pf growth 48h	CHX counter	Shiga inhibitor	Pf growth 96h
Cc1ccc(C(=O)CSc2nccn2-c2ccccc2)cc1	32%	49*	143*	108%
COc1ccc(-c2cn3c(n2)CCC3)cc1	78%	38*	54*	-5%
C[C@@H](C(=O)Nc1ccc2ccccc2c1)[C@H]1C[C@]1(C)[C@H](NC(=O)OCc1ccccc1)c1ccccc1	?	19*	51*	10µM*
O=C(c1ccc(=O)[nH]c1)N1CCCc2ccccc21	39%	-2	-8	11%
O=S(=O)(c1ccc(Cl)cc1)c1cnc(-c2cccnc2)nc1-c1ccccc1	?	-5	-15	?
CCNc1nc(NC(C)C)nc(SCCOc2ccc(C)cc2)n1	-21%	10	16	?
CN1C(=O)C2(c3ccccc31)N(C)CC(c1ccccn1)C21SC(=S)N(Cc2ccco2)C1=O (configuration not stated)	9.3µM*	32*	27	?
